Test [1] is described as follows: qHTS assay to identify small molecule that activate the aryl hydrocarbon receptor (AhR) signaling pathway - cell viability counter screen (AID 743086). Further: nearly all actives have a fitted effect of over 45% in size. Further: potency means the concentration at half of the fitted maximal effect. The essentials: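 Cytotoxicity counter screen: CellTiter-Fluor signal (30 min, 37 C) in 4000 HepG2 cells/well carrying the DRE-luciferase reporter, following 24 h compound exposure at 37 C.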
Test [2] is described as follows: qHTS assay for small molecules that induce genotoxicity in human embryonic kidney cells expressing luciferase-tagged ATAD5 (AID 651632). Further: nearly all actives have a fitted effect of over 15% in size. In a few lines: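 Genotoxicity read-out via ATAD5-luciferase: HEK293T cells, 16 hr compound incubation at 37C, Amplite detection.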
(Quantitative high-throughput screening tests each substance at several concentrations.)

Test [3] in a line: qHTS assay for small molecule agonists of the p53 signaling pathway - cell viability (AID 651633; calls by dose curve; further: potency means the concentration at half of the fitted maximal effect; nearly all actives have a fitted effect of over 30% in size). The essentials:
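Viability counter-read: CellTiter-Glo luminescence (30 min, room temperature) in the same p53RE-bla plates. These plates had been exposed to compounds for 16 h at 37 C.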

Test [4] is described as follows: qHTS assay for small molecules that induce genotoxicity in human embryonic kidney cells expressing luciferase-tagged ATAD5 - cell viability (AID 651634; calls by dose curve; further: potency means the concentration at half of the fitted maximal effect; nearly all actives have a fitted effect of over 25% in size). In a few lines: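 Live-cell protease activity (CellTiter-Fluor, fluorescence) indicates viability. HEK293T cells with luciferase-tagged ATAD5; 15.5 hr compound treatment at 37C.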
A short description of test [5]: qHTS assay for small molecule disruptors of the mitochondrial membrane potential - cell viability (AID 720634; calls by dose curve;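 further: human HepG2 liver cancer cells; series mostly up to about 83 µM; nearly all actives have a fitted effect of over 20% in size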). The essentials:
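Human hepatoma HepG2 cells were treated for 1 hr with test chemicals, then given m-MPI dye and CellTiter-Glo. Cell viability reflects luminescence proportional to cellular ATP.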

A short description of test [6]: qHTS assay to test for compound auto fluorescence at 590 nm (red) in HepG2 cells (AID 720674). In a few lines: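 We screened compounds on adherent HepG2 cells, incubating them for an hour at 37 C in 5% CO2 before reading emission at 590 nm under 540 nm excitation; values reflect equivalence to Rose Bengal sodium fluorescence.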
Test [7] is described as follows: qHTS assay to test for compound auto fluorescence at 535 nm (green) in HepG2 cells (AID 720675).
The nature of test [8]: qHTS assay to test for compound auto fluorescence at 460 nm (blue) in HEK293 cells (AID 720678). The essentials:
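Intrinsic compound fluorescence is recorded in live HEK293 cultures after overnight incubation at 37C, 5% CO2, using excitation 405 nm and emission 460 nm. Values are referenced to triamterene.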

Test [9] can be described thus: qHTS assay to test for compound auto fluorescence at 590 nm (red) in HEK293 cells (AID 720679). The essentials: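 Red autofluorescence, HEK293 cells: 2,000 cells/well; attach 4-5 hr 37C; add 23 nL cpd or DMSO; incubate o/n 37C 5% CO2; read Ex540/Em590; Rose Bengal sodium reference.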
Test [10] can be described thus: qHTS assay to test for compound auto fluorescence at 535 nm (green) in HEK293 cells (AID 720680).
A short description of test [11]: qHTS assay to test for compound auto fluorescence at 460 nm (blue) in HEK293 cell free culture (AID 720681). In a few lines: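 Blue fluorescence (Ex 405/Em 460 nm, triamterene-equivalent) was read immediately after pin transfer of compound or DMSO into medium (DMEM, 10% FBS) without cells.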
Test [12] can be described thus: qHTS assay to test for compound auto fluorescence at 535 nm (green) in HEK293 cell free culture (AID 720682). The essentials:
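Green-channel intensity (Ex/Em 485/535 nm) was recorded from compound-treated wells containing only DMEM with 10% FBS. Fluorescein provided the equivalency standard.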

Test [13] is described as follows: qHTS assay to test for compound auto fluorescence at 590 nm (red) in HEK293 cell free culture (AID 720683). The essentials: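 Red-channel autofluorescence of compounds in culture medium (DMEM, 10% FBS), no cells, measured at 540/590 nm. Rose Bengal sodium is the reference fluorophore for equivalence.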
Test [14] can be described thus: qHTS assay to test for compound auto fluorescence at 590 nm (red) in HepG2 cell free culture (AID 720684). In a few lines: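 Steps: dispense MEM/10% FBS medium, no cells; pin compound or DMSO vehicle; read red channel, Ex/Em 540/590 nm. Output given as Rose Bengal sodium equivalents.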
Test [15] can be described thus: qHTS assay to test for compound auto fluorescence at 460 nm (blue) in HepG2 cell free culture (AID 720685). In a few lines: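 Compound (23 nL) or DMSO pinned into cell-free MEM with 10% FBS; blue fluorescence read at 405/460 nm excitation/emission, expressed as auto-fluorescence equivalency to triamterene.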
Test [16] in a line: qHTS assay to test for compound auto fluorescence at 535 nm (green) in HepG2 cell free culture (AID 720686).
Test [17] in a line: qHTS assay to test for compound auto fluorescence at 460 nm (blue) in HepG2 cells (AID 720687). The essentials:
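Blue-channel autofluorescence (Ex/Em 405/460 nm, triamterene-equivalent) was measured after 1 hr compound exposure at 37 C, 5% CO2. Cells were HepG2, plated overnight at 37 C in MEM plus 10% FBS.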

Test [18] can be described thus: qHTS assay to identify small molecule antagonists of the glucocorticoid receptor (GR) signaling pathway - cell viability counter screen (AID 720693). Further: potency means the concentration at half of the fitted maximal effect; nearly all actives have a fitted effect of over 55% in size.
A short description of test [19]: qHTS assay for identifying genotoxic compounds that show differential cytotoxicity against isogenic chicken DT40 cell lines with known DNA damage response pathways - wild type cell line (AID 743012). Further: potency means the concentration at half of the fitted maximal effect; nearly all actives have a fitted effect of over 60% in size. In a few lines:
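Quantitative HTS on parental DT40 cells: 40 h compound treatment at 37 C/5% CO2, with viability then determined by CellTiter-Glo luminescence. Values serve as the DNA repair-proficient reference for differential cytotoxicity.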

Test [20] is described as follows: qHTS assay for identifying genotoxic compounds that show differential cytotoxicity against isogenic chicken DT40 cell lines with known DNA damage response pathways - Rev3 mutant cell line (AID 743014). Further: potency means the concentration at half of the fitted maximal effect; nearly all actives have a fitted effect of over 55% in size.
Test [21] in a line: qHTS assay for identifying genotoxic compounds that show differential cytotoxicity against isogenic chicken DT40 cell lines with known DNA damage response pathways - Rad54/Ku70 mutant cell line (AID 743015). Further: potency means the concentration at half of the fitted maximal effect; nearly all actives have a fitted effect of over 60% in size.
A short description of test [22]: qHTS assay to identify small molecule antagonists of the androgen receptor (AR) signaling pathway - cell viability counter screen (AID 743033; further: potency means the concentration at half of the fitted maximal effect; nearly all actives have a fitted effect of over 45% in size).
Test [23] has as its target Androgen receptor (Homo sapiens) (UniProt P10275). As to the kind of experiment: qHTS assay to identify small molecule antagonists of the androgen receptor (AR) signaling pathway (AID 743035; active means well fitted inhibition curve with a large enough effect in the signal ratio in the repeat runs, not every such curve was filed as active; the % refers to the signal ratio; further: potency means the concentration at half of the fitted maximal effect). The essentials: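 Cell line: GeneBLAzer AR-UAS-bla GripTite (HEK293). Stimulus: R1881 added after compound. Exposure: 16 h, 37C, 5% CO2. Readout: LiveBLAzer B/G FRET fluorescence after 2 h at room temperature.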

Test [24] shares this target. As to the kind of experiment: qHTS assay to identify small molecule agonists of the androgen receptor (AR) signaling pathway (AID 743036; active means well fitted activation curve with a large enough effect in the signal ratio in the repeat runs, with a control signal flat, not every such curve was filed as active; the % refers to the signal ratio). In a few lines:
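Cell-based FRET reporter assay: HEK293 line with a UAS-beta-lactamase construct, compounds added in DMSO, 16 h exposure at 37C, then 2 h substrate step at room temperature and fluorescence intensity read.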

Test [25] has the same target. Kind of test: qHTS assay to identify small molecule agonists of the androgen receptor (AR) signaling pathway using the MDA cell line (AID 743040; further: nearly all actives have a fitted effect of over 20% in size). In a few lines:
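Cells plated, 5 h at 37C/0% CO2; compound or DMSO pinned; 16 h at 37C; ONE-Glo added; luminescence measured after 30 min at room temperature. Reporter line: MDA-kb2 with MMTV-luciferase responsive to AR and GR.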

Test [26] can be described thus: qHTS assay to identify small molecule antagonists of the thyroid receptor (TR) signaling pathway - cell viability counter screen (AID 743064). Further: potency means the concentration at half of the fitted maximal effect; nearly all actives have a fitted effect of over 50% in size. In a few lines: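 In rat pituitary GH3.TRE-Luc reporter cells co-exposed to compound and 1 nM T3 for 23.5 h, cytotoxicity was assessed with CellTiter-Fluor in the same wells, read by fluorescence.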
The nature of test [27]: qHTS assay to identify small molecule antagonists of the thyroid receptor (TR) signaling pathway (AID 743065). Further: potency means the concentration at half of the fitted maximal effect; nearly all actives have a fitted effect of over 55% in size. The essentials: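 Antagonism measured as loss of luciferase signal in GH3 cells stably carrying a TRE-luciferase reporter, co-treated with compound and T3 (1 nM final) for 23.5 h at 37 C. Viability was read in the same well by CellTiter-Fluor.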
Test [28] in a line: qHTS assay to identify small molecule antagonists of the estrogen receptor alpha (ER-alpha) signaling pathway - cell viability counter screen (AID 743074; calls by dose curve;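 further: HEK293 cells carrying ER-alpha-UAS-bla reporter stimulated with 17beta-estradiol; potency means the concentration at half of the fitted maximal effect; nearly all actives have a fitted effect of over 45% in size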).
Test [29] addresses Estrogen receptor (Homo sapiens) (UniProt P03372). As to the kind of experiment: qHTS assay to identify small molecule agonists of the estrogen receptor alpha (ER-alpha) signaling pathway (AID 743075; calls by dose curve;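 further: HEK293 GripTite cells with ER-alpha and UAS-driven beta-lactamase reporter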).
Test [30] can be described thus: qHTS assay to identify small molecule antagonists of the estrogen receptor alpha (ER-alpha) signaling pathway using the BG1 cell line - cell viability counter screen (AID 743081).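 Further: compound given together with 17beta-estradiol as the ER stimulus; series mostly up to about 70 µM; nearly all actives have a fitted effect of over 45% in size.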
The target of test [31] is Peroxisome proliferator-activated receptor gamma (Homo sapiens) (UniProt P37231). Kind of test: qHTS assay to identify small molecule agonists of the peroxisome proliferator-activated receptor gamma (PPARg) signaling pathway (AID 743094; active means well fitted activation curve with a large enough effect in the signal ratio in the repeat runs, not every such curve was filed as active; the % refers to the signal ratio). The essentials:
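Stably transfected HEK293H cells (GeneBLAzer PPARg UAS-bla) were incubated with test substances for 17 h at 37C after a 5 h pre-incubation; beta-lactamase activity was then detected by FRET substrate fluorescence.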

This is an account of results in PubChem BioAssay (Tox21).

Inconclusive results are not listed. Activity calls are given as the source filed them. Unless noted, the call rests on the fitted dose curve; in most records, active means well fitted curve in the direction sought with a large enough effect in the repeat runs; inconclusive means weak or mixed curves; inactive means no such curve, though single readings can be large; an effect the other way counts as inactive or inconclusive.

Androgen receptor (Homo sapiens), sequence (P10275 whole entry, looked up): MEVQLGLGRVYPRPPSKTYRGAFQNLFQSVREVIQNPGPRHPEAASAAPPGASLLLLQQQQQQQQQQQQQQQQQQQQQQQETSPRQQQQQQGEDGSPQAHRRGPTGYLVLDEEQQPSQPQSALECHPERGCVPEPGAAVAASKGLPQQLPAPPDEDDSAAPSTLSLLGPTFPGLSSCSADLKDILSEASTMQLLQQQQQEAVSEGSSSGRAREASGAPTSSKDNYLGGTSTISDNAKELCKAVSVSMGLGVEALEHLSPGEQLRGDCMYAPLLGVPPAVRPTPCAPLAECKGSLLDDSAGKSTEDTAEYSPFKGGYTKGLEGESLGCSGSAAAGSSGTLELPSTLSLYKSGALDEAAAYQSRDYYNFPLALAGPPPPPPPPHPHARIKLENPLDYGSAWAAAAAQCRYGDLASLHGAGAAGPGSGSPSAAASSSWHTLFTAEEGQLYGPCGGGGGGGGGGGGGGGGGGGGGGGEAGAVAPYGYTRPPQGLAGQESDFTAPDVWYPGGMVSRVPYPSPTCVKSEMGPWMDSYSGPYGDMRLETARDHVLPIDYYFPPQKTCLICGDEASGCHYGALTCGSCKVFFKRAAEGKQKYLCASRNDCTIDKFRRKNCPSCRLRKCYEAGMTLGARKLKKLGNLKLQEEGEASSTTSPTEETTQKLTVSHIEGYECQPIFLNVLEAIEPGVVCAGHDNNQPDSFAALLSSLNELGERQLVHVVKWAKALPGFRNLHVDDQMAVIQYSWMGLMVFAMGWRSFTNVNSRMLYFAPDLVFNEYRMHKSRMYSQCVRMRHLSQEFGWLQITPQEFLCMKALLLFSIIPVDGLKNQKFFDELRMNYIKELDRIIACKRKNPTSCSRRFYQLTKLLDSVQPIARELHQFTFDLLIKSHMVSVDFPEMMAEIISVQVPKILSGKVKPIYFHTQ
Peroxisome proliferator-activated receptor gamma (Homo sapiens), sequence (P37231 whole entry, looked up): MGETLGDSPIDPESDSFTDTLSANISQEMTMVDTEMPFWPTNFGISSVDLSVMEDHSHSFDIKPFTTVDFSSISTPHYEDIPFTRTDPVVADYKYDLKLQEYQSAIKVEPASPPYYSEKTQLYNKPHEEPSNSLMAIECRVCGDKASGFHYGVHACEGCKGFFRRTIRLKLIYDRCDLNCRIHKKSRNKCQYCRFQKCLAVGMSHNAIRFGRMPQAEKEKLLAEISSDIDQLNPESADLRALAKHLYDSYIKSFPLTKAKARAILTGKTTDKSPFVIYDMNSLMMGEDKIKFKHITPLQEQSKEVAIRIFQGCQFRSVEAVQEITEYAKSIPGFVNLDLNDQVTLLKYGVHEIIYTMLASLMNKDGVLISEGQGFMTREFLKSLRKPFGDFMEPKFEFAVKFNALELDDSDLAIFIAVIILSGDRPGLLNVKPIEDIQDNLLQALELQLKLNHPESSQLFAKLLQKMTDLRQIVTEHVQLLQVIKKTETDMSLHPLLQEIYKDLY
Estrogen receptor (Homo sapiens), sequence (P03372 whole entry, looked up): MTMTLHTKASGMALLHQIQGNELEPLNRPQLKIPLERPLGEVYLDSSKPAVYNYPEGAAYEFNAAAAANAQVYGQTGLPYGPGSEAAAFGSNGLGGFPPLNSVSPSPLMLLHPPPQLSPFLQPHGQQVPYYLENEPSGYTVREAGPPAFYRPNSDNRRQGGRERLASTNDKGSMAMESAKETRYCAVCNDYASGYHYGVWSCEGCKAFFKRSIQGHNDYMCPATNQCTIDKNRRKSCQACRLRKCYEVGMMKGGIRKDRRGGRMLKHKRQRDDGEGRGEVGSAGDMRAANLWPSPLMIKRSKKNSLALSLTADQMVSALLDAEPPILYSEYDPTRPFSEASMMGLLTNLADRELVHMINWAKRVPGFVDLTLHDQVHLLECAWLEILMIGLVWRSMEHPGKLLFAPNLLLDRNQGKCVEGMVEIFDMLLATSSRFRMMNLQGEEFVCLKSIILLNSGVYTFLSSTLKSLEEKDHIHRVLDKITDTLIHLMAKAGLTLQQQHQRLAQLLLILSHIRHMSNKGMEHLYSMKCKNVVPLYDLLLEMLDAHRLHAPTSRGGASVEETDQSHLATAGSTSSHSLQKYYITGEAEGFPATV

For the compound `Cc1ccc2c(c1)[C@]13CCCC[C@@H]1[C@H](C2)N(C)CC3`, the Potency entry in [1] is “inactive”.
Consider `CN1C2CCC1CC(OC(c1ccccc1)c1ccc(Cl)cc1)C2` (configuration not stated), for which the compound was called inactive in test [2], in test [5], in [6], in test [7], in [8] and in test [9]. In addition, the compound was classed as inactive in test [10], in [11], in test [12], in test [13], in test [14] and in [15]. Moreover, the outcome in test [16], in test [17], in test [24], in test [25] and in [31] was inactive. The Potency was 29.8 µM (active) in [3]; 26.6 µM (active) in test [4]; 23.9 µM (active) in test [18]; 2.11 µM (active) in test [19]; 2.98 µM (active) in [20]; 4.22 µM (active) in test [21]. Also, the Potency is 15.1 µM (active) in [22]; 21.3 µM (active) in test [23]; 4.73 µM (active) in test [26]; 5.96 µM (active) in test [27]; 23.9 µM (active) in test [28]; 23.7 µM (active) in test [1]. The Potency result in [29] and in test [30] was “inactive” each time.
